# In the supplement of paper PMC8728848:
# The full list was thinned out, with the strongest signals kept by preference.
# B1: SalT (Orysata sativa) (protein)
# chain: MTLVKIGLWGGNGGSAQDISVPPKKLLGVTIYSSDAIRSIAFNYIGVDGQEYAIGPWGGGEGTSTEIKLGSSEHIKEISGTHGPVYDLADIVTYLKIVTSANNTYEAGVPNGKEFSIPLQDSGHVVGFFGRSGTLIDAIGIYVHPILEQKLISEEDLNSAVDHHHHHH
# Assays:
# Assay in all cases: glycan array binding signal (z-score within array); higher = stronger binding
# Conditions in all cases: glycan notation: IUPAC condensed, linker removed
# Fuc(a1-2)Gal(b1-3)GalNAc = target: Fuc(a1-2)Gal(b1-3)GalNAc
# How it was run: (§1)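 Glycan array data were curated from 3228 arrays in the Consortium for Functional Glycomics database and kept only where the protein sequence was available. Glycan names were converted to IUPAC-condensed notation, and columns mapping to the same glycan were averaged. The binding signal is a within-array Z-score, averaged across arrays of the same protein sequence at different concentrations or buffers and across linkers. Negative Z-scores can be read as non-binding.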
# [1] = target: Fuc(a1-2)Gal(b1-3)GalNAc(a1-3)[Fuc(a1-2)]Gal(b1-4)Glc
# How it was run: as §1
# [2] = target: Fuc(a1-2)Gal(b1-3)GalNAc(a1-3)[Fuc(a1-2)]Gal(b1-4)GlcNAc
# How it was run: as §1
# [3] = target: Fuc(a1-2)Gal(b1-3)[Fuc(a1-4)]GlcNAc(b1-3)[Fuc(a1-3)[Gal(b1-4)]GlcNAc(b1-6)]Gal(b1-4)Glc
# How it was run: as §1
# [4] = target: Fuc(a1-2)Gal(b1-4)GlcNAc(b1-3)GalNAc
# How it was run: as §1
# [5] = target: Fuc(a1-2)Gal(b1-4)GlcNAc6S
# How it was run: as §1
# [6] = target: Fuc(a1-2)Gal(b1-4)[Fuc(a1-3)]GlcNAc(b1-3)Gal(b1-4)[Fuc(a1-3)]GlcNAc
# How it was run: as §1
# [7] = target: Fuc(a1-2)[Gal(a1-3)]Gal(b1-4)Glc
# How it was run: as §1
# [8] = target: Fuc(a1-2)[Gal(a1-4)]Gal(b1-4)GlcNAc
# How it was run: as §1
# [9] = target: Fuc(a1-2)[GalNAc(b1-3)]Gal
# How it was run: as §1
# [10] = target: Fuc(a1-3)[Gal(b1-4)]GlcNAc(b1-3)GalNAc
# How it was run: as §1
# [11] = target: Fuc(a1-3)[Gal(b1-4)]GlcNAc(b1-6)[Gal(b1-3)GlcNAc(b1-3)]Gal(b1-4)Glc
# How it was run: as §1
# [12] = target: Fuc(a1-3)[GalNAc(b1-4)]GlcNAc
# How it was run: as §1
# [13] = target: Gal(a1-4)Gal(b1-3)GlcNAc(b1-2)Man(a1-3)[Gal(a1-4)Gal(b1-3)GlcNAc(b1-2)Man(a1-6)]Man(b1-4)GlcNAc(b1-4)GlcNAc
# How it was run: as §1
# [14] = target: Gal(b1-3)Gal(b1-4)GlcNAc(b1-2)Man(a1-3)[Gal(b1-3)Gal(b1-4)GlcNAc(b1-2)Man(a1-6)]Man(b1-4)GlcNAc(b1-4)GlcNAc
# How it was run: as §1
# [15] = target: Gal(b1-3)GlcNAc(b1-2)Man(a1-3)[Gal(b1-3)GlcNAc(b1-2)Man(a1-6)]Man(b1-4)GlcNAc(b1-4)GlcNAc
# How it was run: as §1
# [16] = target: Gal(b1-4)GlcNAc(b1-2)Man(a1-3)[Gal(b1-4)GlcNAc(b1-2)][GlcNAc(b1-4)]Man(b1-4)GlcNAc(b1-4)GlcNAc
# How it was run: as §1
# [17] = target: Gal(b1-4)GlcNAc(b1-2)Man(a1-3)[GlcNAc(b1-2)Man(a1-6)]Man(b1-4)GlcNAc(b1-4)GlcNAc
# How it was run: as §1
# [18] = target: Gal(b1-4)GlcNAc(b1-2)Man(a1-6)[Man(a1-3)]Man(b1-4)GlcNAc(b1-4)GlcNAc
# How it was run: as §1
# [19] = target: Gal(b1-4)GlcNAc(b1-2)[Gal(b1-4)GlcNAc(b1-6)]Man(a1-6)[Gal(b1-4)GlcNAc(b1-2)Man(a1-3)]Man(b1-4)GlcNAc(b1-4)[Fuc(a1-6)]GlcNAc
# How it was run: as §1
# [20] = target: Gal(b1-4)GlcNAc(b1-6)GalNAc
# How it was run: as §1
# [21] = target: Gal3S(b1-4)[Fuc(a1-3)]Glc6S
# How it was run: as §1
# GalNAc3S(b1-4)GlcNAc = target: GalNAc3S(b1-4)GlcNAc
# How it was run: as §1
# Glc(b1-4)Glc = target: Glc(b1-4)Glc
# How it was run: as §1
# [22] = target: GlcNAc(b1-2)Man(a1-3)[GlcNAc(b1-2)Man(a1-6)]Man(b1-4)GlcNAc(b1-4)GlcNAc
# How it was run: as §1
# [23] = target: GlcNAc(b1-3)[GlcNAc(b1-6)]GalNAc
# How it was run: as §1
# Kdn(a2-3)Gal(b1-4)Glc = target: Kdn(a2-3)Gal(b1-4)Glc
# How it was run: as §1
# [24] = target: Man(a1-2)Man(a1-3)[Man(a1-2)Man(a1-6)]Man(a1-6)[Man(a1-2)Man(a1-2)Man(a1-3)]Man
# How it was run: as §1
# [25] = target: Man(a1-2)Man(a1-6)[Man(a1-3)]Man(a1-6)[Man(a1-2)Man(a1-2)Man(a1-3)]Man
# How it was run: as §1
# [26] = target: Man(a1-3)[Man(a1-6)]Man(a1-6)[Man(a1-2)Man(a1-3)]Man(b1-4)GlcNAc(b1-4)GlcNAc
# How it was run: as §1
# [27] = target: Man(a1-3)[Man(a1-6)]Man(a1-6)[Man(a1-3)]Man(b1-4)GlcNAc(b1-4)GlcNAc
# How it was run: as §1
# [28] = target: Man(a1-3)[Man(a1-6)]Man(b1-4)GlcNAc(b1-4)GlcNAc
# How it was run: as §1
# [29] = target: Neu5Ac(a2-3)Gal(b1-3)GalNAc(b1-4)[Neu5Ac(a2-3)]Gal(b1-4)Glc
# How it was run: as §1
# [30] = target: Neu5Ac(a2-3)Gal(b1-4)[Fuc(a1-3)]GlcNAc(b1-3)Gal(b1-4)[Fuc(a1-3)]GlcNAc(b1-3)Gal(b1-4)[Fuc(a1-3)]GlcNAc
# How it was run: as §1
# Neu5Ac(a2-6)Gal = target: Neu5Ac(a2-6)Gal
# How it was run: as §1
# [31] = target: Neu5Ac(a2-6)Gal(b1-4)GlcNAc(b1-2)Man(a1-3)[Neu5Ac(a2-6)Gal(b1-4)GlcNAc(b1-2)Man(a1-6)]Man(b1-4)GlcNAc(b1-4)GlcNAc
# How it was run: as §1
# [32] = target: Neu5Ac(a2-6)Gal(b1-4)GlcNAc(b1-2)Man(a1-3)[Neu5Ac(a2-6)Gal(b1-4)GlcNAc(b1-2)Man(a1-6)]Man(b1-4)GlcNAc(b1-4)[Fuc(a1-6)]GlcNAc
# How it was run: as §1
# [33] = target: Neu5Ac(a2-6)Gal(b1-4)GlcNAc(b1-2)Man(a1-6)[Man(a1-3)]Man(b1-4)GlcNAc(b1-4)GlcNAc
# How it was run: as §1
# [34] = target: Neu5Ac(a2-6)Gal(b1-4)GlcNAc(b1-3)GalNAc
# How it was run: as §1
# Neu5Ac(a2-6)GalNAc = target: Neu5Ac(a2-6)GalNAc
# How it was run: as §1
# [35] = target: Neu5Ac(a2-6)GalNAc(b1-4)GlcNAc6S
# How it was run: as §1
binder,measurement,setting,value
B1,glycan array binding signal (z-score),Fuc(a1-2)Gal(b1-3)GalNAc,-0.283
same,glycan array binding signal (z-score),[1],-0.306
same,glycan array binding signal (z-score),[2],-0.31
same,glycan array binding signal (z-score),[3],-0.307
same,glycan array binding signal (z-score),[4],-0.307
same,glycan array binding signal (z-score),[5],-0.308
same,glycan array binding signal (z-score),[6],-0.308
same,glycan array binding signal (z-score),[7],-0.308
same,glycan array binding signal (z-score),[8],-0.309
same,glycan array binding signal (z-score),[9],-0.31
same,glycan array binding signal (z-score),[10],-0.301
same,glycan array binding signal (z-score),[11],-0.31
same,glycan array binding signal (z-score),[12],-0.306
same,glycan array binding signal (z-score),[13],3.59
same,glycan array binding signal (z-score),[14],3.71
same,glycan array binding signal (z-score),[15],3.69
same,glycan array binding signal (z-score),[16],0.03
same,glycan array binding signal (z-score),[17],2.65
same,glycan array binding signal (z-score),[18],4.64
same,glycan array binding signal (z-score),[19],0.799
same,glycan array binding signal (z-score),[20],-0.307
same,glycan array binding signal (z-score),[21],-0.3
same,glycan array binding signal (z-score),GalNAc3S(b1-4)GlcNAc,-0.306
same,glycan array binding signal (z-score),Glc(b1-4)Glc,-0.309
same,glycan array binding signal (z-score),[22],4.06
same,glycan array binding signal (z-score),[23],-0.309
same,glycan array binding signal (z-score),Kdn(a2-3)Gal(b1-4)Glc,-0.306
same,glycan array binding signal (z-score),[24],-0.304
same,glycan array binding signal (z-score),[25],-0.282
same,glycan array binding signal (z-score),[26],5.46
same,glycan array binding signal (z-score),[27],3.62
same,glycan array binding signal (z-score),[28],4.94
same,glycan array binding signal (z-score),[29],-0.304
same,glycan array binding signal (z-score),[30],-0.305
same,glycan array binding signal (z-score),Neu5Ac(a2-6)Gal,-0.305
same,glycan array binding signal (z-score),[31],2.81
same,glycan array binding signal (z-score),[32],0.435
same,glycan array binding signal (z-score),[33],4.96
same,glycan array binding signal (z-score),[34],-0.296
same,glycan array binding signal (z-score),Neu5Ac(a2-6)GalNAc,-0.307
same,glycan array binding signal (z-score),[35],-0.303
